In publication PMC8384837, “Expanding the binding specificity for RNA recognition by a PUF domain” one finds binding signal data, which are given here for six sequences.

Assay in all cases: yeast three-hybrid, YBZ-1, SC-Leu-His + 0.5 mM 3-AT, 4 days
Common to all, as to conditions: tags: N-Gal4 AD-HA kept; label: inside an RPR1-promoter hybrid RNA with tandem MS2 sites; ssRNA

In one test the target is PUM1 PUF domain R1-KME (Homo sapiens, UniProt Q14671 828-1176, S863K;R864M;Q867E). Put shortly: (§1)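 Each repeat of the Pumilio-1 PUF domain was randomized at its three base-contacting residues, and these libraries were co-expressed from a centromeric plasmid with matching RNA elements in strain YBZ-1. After four days on SC-Leu (input) or SC-Leu-His + 0.5 mM 3-AT (selection), the repeat regions were PCR-amplified and Illumina-sequenced. The interaction score compares variant frequency between input and selection as a log change, computed in log2 with a pseudocount of 1 for absent variants.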

A further test concerns the target PUM1 PUF domain R2-MWR (Homo sapiens, UniProt Q14671 828-1176, N899M;Y900W;Q903R). In a few lines: as §1
For another test, the target named is PUM1 PUF domain R2-DWQ (Homo sapiens, UniProt Q14671 828-1176, N899D;Y900W). In a few lines: as §1
The target in a further test is PUM1 PUF domain R3-RTH (Homo sapiens, UniProt Q14671 828-1176, C935R;R936T;Q939H). In a few lines:
as §1

The target in another test is PUM1 PUF domain R3-RTW (Homo sapiens, UniProt Q14671 828-1176, C935R;R936T;Q939W). Put shortly:
as §1

The next test has as its target PUM1 PUF domain R5-RGQ (Homo sapiens, UniProt Q14671 828-1176, C1007R;R1008G). Put shortly:
as §1

The target of the next test is PUM1 PUF domain R5-GQW (Homo sapiens, UniProt Q14671 828-1176, C1007G;R1008Q;Q1011W). In a few lines:
as §1

Another test addresses PUM1 PUF domain R5-MYS (Homo sapiens, UniProt Q14671 828-1176, C1007M;R1008Y;Q1011S). In a few lines:
as §1

The target in the next test is PUM1 PUF domain R8-RWT (Homo sapiens, UniProt Q14671 828-1176, N1122R;Y1123W;Q1126T). Put shortly:
as §1

A further test deals with T1, PUM1 PUF domain R6-VWK (Homo sapiens, UniProt Q14671 828-1176, N1043V;Y1044W;Q1047K).
T1 sequence: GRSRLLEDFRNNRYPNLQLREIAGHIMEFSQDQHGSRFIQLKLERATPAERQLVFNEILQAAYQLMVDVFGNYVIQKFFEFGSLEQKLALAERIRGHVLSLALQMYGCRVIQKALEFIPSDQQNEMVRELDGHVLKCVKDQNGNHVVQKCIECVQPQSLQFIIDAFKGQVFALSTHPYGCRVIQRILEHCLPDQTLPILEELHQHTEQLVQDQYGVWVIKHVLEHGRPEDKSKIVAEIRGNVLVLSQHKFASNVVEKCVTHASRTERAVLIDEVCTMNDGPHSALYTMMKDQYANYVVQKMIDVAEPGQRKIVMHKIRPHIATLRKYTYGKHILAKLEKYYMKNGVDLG
In a few lines:
as §1

The target in another test is PUM1 PUF domain R8-RWK (Homo sapiens, UniProt Q14671 828-1176, N1122R;Y1123W;Q1126K). Put shortly:
as §1

In a further test the target is T2, PUM1 PUF domain R6-CHR (Homo sapiens, UniProt Q14671 828-1176, N1043C;Y1044H;Q1047R).
T2 sequence: T1 sequence with V216C, W217H, K220R
Put shortly:
as §1

Another test deals with PUM1 PUF domain R8-RFH (Homo sapiens, UniProt Q14671 828-1176, N1122R;Y1123F;Q1126H). In a few lines:
as §1

The next test addresses PUM1 PUF domain R4-RHG (Homo sapiens, UniProt Q14671 828-1176, N971R;Q975G). In a few lines: as §1
A further test addresses PUM1 PUF domain R7-RRK (Homo sapiens, UniProt Q14671 828-1176, S1079R;N1080R;E1083K). In a few lines:
as §1

Residue numbers refer to the chain shown, from its start.

Consider “GGCUAGAACUAGUGGAUCCCCCGGCGCCCGGCGGCUCGAGCCCGGGUAAGUGUAAAUCGUCUGCAUGCCGCCGGGCGCCAUGCCUGCAGGUCGACUCUAGAAAACAUG”, for which, in the test with PUM1 PUF domain R1-KME, the binding signal is 4.22 log2 enrichment (interaction score).
On to “GGCUAGAACUAGUGGAUCCCCCGGCGCCCGGCGGCUCGAGCCCGGGUAAGUGUAAACAGUCUGCAUGCCGCCGGGCGCCAUGCCUGCAGGUCGACUCUAGAAAACAUG”, for which the binding signal was 5.06 log2 enrichment (interaction score) with PUM1 PUF domain R2-MWR and 4.49 log2 enrichment (interaction score) with PUM1 PUF domain R2-DWQ.
For “GGCUAGAACUAGUGGAUCCCCCGGCGCCCGGCGGCUCGAGCCCGGGUAAGUGUAAUUAGUCUGCAUGCCGCCGGGCGCCAUGCCUGCAGGUCGACUCUAGAAAACAUG”, the binding signal with PUM1 PUF domain R3-RTH was 3.6 log2 enrichment (interaction score); with PUM1 PUF domain R3-RTW, 2.38 log2 enrichment (interaction score).
For the sequence “GGCUAGAACUAGUGGAUCCCCCGGCGCCCGGCGGCUCGAGCCCGGGUAAGUGUUAAUAGUCUGCAUGCCGCCGGGCGCCAUGCCUGCAGGUCGACUCUAGAAAACAUG”, the figures for the binding signal with PUM1 PUF domain R5-RGQ, with PUM1 PUF domain R5-GQW and in the test with PUM1 PUF domain R5-MYS were 4.2 log2 enrichment (interaction score), 2.77 log2 enrichment (interaction score) and 3.54 log2 enrichment (interaction score), respectively.
For “GGCUAGAACUAGUGGAUCCCCCGGCGCCCGGCGGCUCGAGCCCGGGUAAGUGUAAAUAGUCUGCAUGCCGCCGGGCGCCAUGCCUGCAGGUCGACUCUAGAAAACAUG”, the binding signal was 4.9 log2 enrichment (interaction score) in the test with PUM1 PUF domain R8-RWT; 5.58 log2 enrichment (interaction score) in the test with PUM1 PUF domain R6-VWK; 6.43 log2 enrichment (interaction score) in the test with PUM1 PUF domain R8-RWK; 3.81 log2 enrichment (interaction score) in the test with PUM1 PUF domain R6-CHR; 4.43 log2 enrichment (interaction score) with PUM1 PUF domain R8-RFH; 2.69 log2 enrichment (interaction score) with PUM1 PUF domain R4-RHG. For the same sequence, the binding signal with PUM1 PUF domain R5-MYS was 2.4 log2 enrichment (interaction score).
For the sequence “GGCUAGAACUAGUGGAUCCCCCGGCGCCCGGCGGCUCGAGCCCGGGUAAGUCUAAAUAGUCUGCAUGCCGCCGGGCGCCAUGCCUGCAGGUCGACUCUAGAAAACAUG”, in the test with PUM1 PUF domain R7-RRK, the binding signal is 1.72 log2 enrichment (interaction score).
